# Results reported in PubChem BioAssay AID1246 (Columbia University Molecular Screening Center, 2008).
# The campaign covered roughly 120,000 compounds. About 840 (0.7%) were called active.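 How the source made its calls: active means inhibition above the batch mean plus 3 SD, and confirmed as a hit on visual image review (cut at about 43% in these data); inconclusive means passes the inhibition cutoff but fails visual image review; inactive means the rest.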 The full list was thinned out, with actives kept by preference.
# Assay: E-selectin induction blockers in HUVEC – imaging, immunofluorescence, high content, primary screen (AID 1246);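 further: 0% = TNF-stimulated DMSO wells and 100% = unstimulated control wells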
# Conditions: HUVEC TNFa-induced E-selectin immunofluorescence, at 2 µM, hits give high values
row,Structure (SMILES),inhibition
1,O=C(CN(CC1CCCO1)C(=O)CNS(=O)(=O)c1ccc(F)cc1)NCc1ccco1 (stereo not given),-15.3% (inactive)
2,Cn1c(SCC(=O)Nc2ccc(Br)cc2F)nnc1-c1ccco1,-23.6% (inactive)
3,O=C(O)/C=C/c1ccc(OCCCF)cc1,-53.3% (inactive)
4,O=S(=O)(c1ccc2c(c1)OCCO2)N1CCc2ccccc21,27.9% (inactive)
5,CC(C)C(c1nnnn1Cc1ccccc1)N1CCC(C(N)=O)CC1 (stereo not given),100% (active)
6,COc1ccc(C2N=C(N)N=C(N)N2c2ccccc2)cc1OC (stereo not given),62.9% (active)
7,O=C(c1c(Cl)nc2sccn12)N1CCCc2ccccc21,79% (active)
8,O=C(Cc1cccs1)Nc1nnc(SCc2ccc(F)cc2)s1,-12.5% (inactive)
9,CCNC(=S)NNC(=O)c1ccc2ncccc2c1,9.15% (inactive)
10,C/C=N/NC(=O)CCCC(=O)N/N=C/C,-10.5% (inactive)
11,COc1ccccc1CNC(=O)C1Cc2ccccc2C(=O)O1 (stereo not given),-3.67% (inactive)
12,Cc1cc(C)cc(OCC(=O)Nc2ccc(S(=O)(=O)Nc3ccccn3)cc2)c1,-36.2% (inactive)
13,CC1CCCC(C)N1/N=C/c1ccccc1OC(F)F (stereo not given),0.15% (inactive)
14,CCN(CC)Cc1cc(C(C)=O)ccc1O,47.5% (active)
15,CC(=O)C1(C)N(O)C(C)(C)C(c2cccs2)=[N+]1[O-] (stereo not given),-15.7% (inactive)
16,Cc1cc(C)n(-c2nnc(N3CCN(c4ccccc4)CC3)nn2)n1,1.97% (inactive)
17,Cn1c(=O)cc(OCCCC(=O)N2CCN(c3ccccn3)CC2)c2ccccc21,-12.9% (inactive)
18,CCOC(=O)N1CCN(C(=O)CSc2nc(C)nc3c2c(=O)n(C)c(=O)n3C)CC1,-25% (inactive)
19,COC(=O)Cn1cc(/C=C/[N+](=O)[O-])c2ccccc21,-39.6% (inactive)
20,O=[n+]1c2c(n([O-])c3cc(Br)ccc31)CCC2,8.3% (inactive)
21,O=C(CSc1nc2ccccc2c(=O)n1CCCO)N1CCc2ccccc21,-7.95% (inactive)
22,O=C(Cn1nnc2ccccc2c1=O)NCc1ccc(Cl)cc1,-24.9% (inactive)
23,C=CCC(C(=O)c1ccccc1)[N+](C)(C)CC=C (stereo not given),-21.6% (inactive)
24,Cn1c(SCC(=O)N2CCCc3ccccc32)nc2ccccc2c1=O,-1.81% (inactive)
25,COc1ccc(OCC(=O)Nc2ccc(N3CCC(C)CC3)cc2)cc1,-61.5% (inactive)

row,Structure (SMILES),inhibition
1,COc1cccc(CNC(=O)c2n[nH]c3ccccc23)c1,21.4% (inactive)
2,COc1ccccc1CNC(=O)c1cc(=O)c2ccccc2o1,6.95% (inactive)
3,CCN1CCN(CC(=O)Nc2sc3c(c2C#N)CCC3)CC1,9.33% (inactive)
4,CSc1ncccc1C(=O)N1CCCC(CCC(=O)NCc2ccccc2F)C1 (stereo not given),-22.4% (inactive)
5,C=CCN(CC=C)C(=O)COC(=O)c1n[nH]c2ccccc12,-73.3% (inactive)
6,COc1ccccc1CCNC(=O)c1cnccn1,70.2% (active)
7,CN(CC(=O)Nc1ccccc1F)CC(=O)Nc1ccccc1Br,-9.64% (inactive)
8,Cn1nc(-c2ccccc2)c(CO)c1Sc1ccccc1,-21.3% (inactive)
9,CCCCN(CC(=O)NC(C)(C)C)C(=O)C(=O)Nc1ccc2c(c1)OCCO2,-8.58% (inactive)
10,Cc1ccc(CN2CCN(Cc3ccc4ncccc4c3)CC2CCO)cc1 (stereo not given),-11.2% (inactive)
11,CC(=O)c1cccc(NC(=O)Nc2ccc(C)cc2)c1,8.52% (inactive)
12,O=C(CC12CC3CC(CC(C3)C1)C2)NCc1ccco1,23.1% (inactive)
13,COc1ccc2c(c1OC)C(=O)OC2Nc1nc(-c2ccccc2)cs1 (stereo not given),36.5% (inactive)
14,COc1cc(/C=N/Nc2ccc(C)cc2)cc(Br)c1O,-4.64% (inactive)
15,CCn1c(COc2ccccc2)nnc1SCC(=O)NCc1ccco1,-14.4% (inactive)
16,COc1ccc(-c2[nH]ncc2CN(C)Cc2cccnc2)c(F)c1,-5.34% (inactive)
17,CC(Sc1nnc2c(n1)C1CCC2(C)C1(C)C)C(=O)Nc1ccccc1 (stereo not given),70.7% (active)
18,Cc1ccc(NC(=O)c2oc3ccccc3c2C)c([N+](=O)[O-])c1,7.01% (inactive)
19,O=C(Nc1cccc(F)c1)N1C2CCC1CC(O)(c1cccnc1)C2 (stereo not given),-22.6% (inactive)
20,CC(CC(=O)C1C(C)C=CCC1(C)C)NNC(N)=O (stereo not given),13.4% (inactive)
21,O=C(NCc1nnc(SCC(=O)N2CCCc3ccccc32)o1)c1ccccc1F,-38.5% (inactive)
22,COc1cccc(C(=O)Oc2cc(C)[nH]c(=O)c2[N+](=O)[O-])c1,21.9% (inactive)
23,CC(=O)Nc1ccccc1Sc1ccc2c3c(cccc13)C(=O)N(c1ccc(C)cc1)C2=O,62.1% (active)
24,COC(=O)C1=C(C)N(C)C(=O)NC1c1ccc([N+](=O)[O-])o1 (stereo not given),4.38% (inactive)
25,O=C(Oc1cccc(N2C(=O)C3C4c5ccccc5C(c5ccccc54)C3C2=O)c1)c1ccco1 (stereo not given),13.7% (inactive)

row,Structure (SMILES),inhibition
1,CN1CCN(c2ccc(NC(=O)COc3ccc(Cl)cc3Cl)cc2)CC1,3.16% (inactive)
2,CC(=O)NCCC(=O)Nc1cc(S(=O)(=O)N2CCOCC2)ccc1N1CCOCC1,-13.3% (inactive)
3,CCOC(=O)c1sc(NC(=O)CSc2nnc(-c3ccco3)o2)c(C(=O)OCC)c1C,-40.2% (inactive)
4,Cc1ccnc(NC(=O)CCCOc2ccccc2)c1,4.53% (inactive)
5,CCC(C)(C)NC(=O)CN(C(=O)C(=O)Nc1ccc2c(c1)OCCO2)C(C)(C)CC,-8.58% (inactive)
6,Cc1ccc(-c2csc3nnc(SCC(=O)NCc4ccco4)n23)cc1,-6.76% (inactive)
7,CSc1nc2nc(-c3cccc(C(F)(F)F)c3)ccn2n1,-26.4% (inactive)
8,CN1CCC(OC(=O)COc2ccc(Cl)cc2Cl)CC1,12.5% (inactive)
9,Cc1ccc(CNC(=O)c2cccnc2Cl)cc1,-5.85% (inactive)
10,O=C(COC(=O)c1ccco1)NCc1ccc(Cl)cc1,-1.29% (inactive)
11,O=C(O)CCC(=O)NCc1ccc2[nH]c3c(c2c1)CCCC3,-12% (inactive)
12,COCc1ccc(C(=O)N2CCc3c([nH]c4ccccc34)C2c2ccccn2)s1 (stereo not given),4.79% (inactive)
13,COc1ccc(-n2nnnc2SCc2nc(N)nc(N3CCOCC3)n2)cc1,61.2% (active)
14,CN(C)C(=O)c1nc2ccc(Cl)cn2c1CN1CCN(c2ncccn2)CC1,-15.7% (inactive)
15,CC(=O)c1ccc(NC(=O)Nc2ccc([N+](=O)[O-])cc2C)cc1,70.8% (active)
16,OCCNCCOc1ccc(Cl)c(Cl)c1,75.2% (active)
17,O=C(Nn1cnc2ccccc2c1=O)c1ccc([N+](=O)[O-])cc1Cl,-17% (inactive)
18,CS(=O)(=O)n1nc(-c2ccco2)nc1N,-27.1% (inactive)
19,O=C(O)CCCCOn1ccnc1,2.16% (inactive)
20,COc1ccc(S(=O)(=O)N2CCN(C(=O)c3cc(C)oc3C)CC2)cc1,-37.8% (inactive)
21,CCn1c(SCC(=O)NCc2ccco2)nnc1-c1ccc(N)cc1,69.4% (active)
22,C(=N/N1CCN(c2ccccc2)CC1)/c1cccs1,-23.6% (inactive)
23,COc1ccc(NC(=O)/C(Cl)=C(/Cl)S(=O)Cc2ccc(C)cc2)cn1 (stereo not given),27.8% (inactive)
24,O=c1[nH]c2cccnc2n(CCNc2ncc(C(F)(F)F)cc2Cl)c1=O,-0.32% (inactive)
25,Cc1ccc(NC(=O)COc2ccc(-n3ccnc3)cc2)cc1Cl,73% (active)

row,Structure (SMILES),inhibition
1,CC1(c2ccccc2Cl)NC(=O)N(CC(=O)NC(=O)NCc2ccco2)C1=O (stereo not given),23.7% (inactive)
2,COc1ccc(-c2nc3cnccn3c2NC(C)(C)CC(C)(C)C)cc1O,78.6% (active)
3,Cc1cc(C)c2c(c1)c(C)cc1nnc(SCC(=O)NCc3ccco3)n12,9.01% (inactive)
4,Cn1c(CCC(=O)Nc2ccccc2F)nnc1SCC(=O)Nc1ccccc1Cl,-44.5% (inactive)
5,COc1ccc(CS(=O)/C(Cl)=C(/Cl)C(=O)Nc2ccc(OC)nc2)cc1 (stereo not given),99.4% (active)
6,COc1ccc(C(=O)Nc2ccc(S(=O)(=O)NC(C)C)cc2)cc1,-8.02% (inactive)
7,CCOC(=O)COc1ccc([N+](=O)[O-])cc1,7.8% (inactive)
8,Cc1ccc(C(c2nnnn2CS(=O)(=O)c2ccc(C)cc2)N2CCC(C(N)=O)CC2)cc1 (stereo not given),-22.9% (inactive)
9,CC(=O)c1cnc(-c2ccccc2)s1,-23.3% (inactive)
10,CCOC(=O)Nc1ccccc1N1C(=O)c2ccccc2C1=O,-7.24% (inactive)
11,Cc1ccc(N2CCN(/N=C/c3cccs3)CC2)cc1,58.4% (active)
12,COC(=O)c1c(C(=O)OC)c(-c2cccc(C)c2)n2c1CS(=O)C2 (stereo not given),58.3% (inactive)
13,CCOC(=O)N1CCC(=NNC(N)=O)CC1,-34.9% (inactive)
14,O=C1c2ccccc2NC(c2ccccn2)N1NS(=O)(=O)c1ccccc1 (stereo not given),12.1% (inactive)
15,Cc1ccc2c(Cl)c(C(=O)Nc3nn[nH]n3)sc2c1,13% (inactive)
16,COCCCNCCOCCOc1ccc(Cl)cc1Br,-28.3% (inactive)
17,Fc1ccccc1Cn1cnc(NC(=S)NCCc2ccccc2)n1,-14.1% (inactive)
18,CC1CC(C)CN(S(=O)(=O)c2ccc(C(=O)NN3CCOCC3)cc2)C1 (stereo not given),-4.78% (inactive)
19,Cc1cc(C)nc(SCC(=O)N(C)C)n1,0.21% (inactive)
20,CCNC(=S)NNC(=O)C1CCN(Cc2ccccc2)CC1,-1.82% (inactive)
21,O=C(N/N=C/c1cc2c(cc1Br)OCO2)C1COc2ccccc2O1 (stereo not given),-17.4% (inactive)
22,Cc1cnc(C(=O)OCC(=O)NCCCc2ccccc2)cn1,-18.2% (inactive)
23,CC1CCC2(CC1)NC(=O)N(Cc1nnc(-c3cccs3)o1)C2=O (stereo not given),-9.64% (inactive)
24,Cc1ccc(S(=O)(=O)N(C)C)cc1NC(=O)c1ccccc1Br,21.2% (inactive)
25,O=S(=O)(/N=C(/Nc1ccccn1)c1ccccc1)c1ccc(Cl)cc1,-19.7% (inactive)
